The record followed here is PubChem BioAssay (NCATS).

The nature of test [1]: Viability qHTS for spleen associated tyrosine kinase inhibitor (SYKi) naive MV4-11 cells (AID 1963823). Further: nearly all actives have a fitted effect of over 40% in size. Further: potency means the concentration at half of the fitted maximal effect. The following applies: MV4-11 AML viability, CellTiter-Glo luminescence, 72 h; series mostly up to 45 µM. An outline of the steps: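 SYKi-naive MV4-11 AML cells, 500 per well, were exposed to library compounds for 72 hr at 37 C, 5% CO2. Viability was then read by CellTiter-Glo luminescence after 10 min at room temperature.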

Test [2] in a line: Viability qHTS for spleen associated tyrosine kinase inhibitor (SYKi) drug resistant MV4-11 cells (AID 1963824). Further: nearly all actives have a fitted effect of over 35% in size. Further: potency means the concentration at half of the fitted maximal effect. The following applies: SYKi-resistant MV4-11 viability, CellTiter-Glo, 72 h; series mostly up to 45 µM. A digest of the protocol: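 CellTiter-Glo luminescence, read 10 min after reagent addition, reports viability after a 72 hr compound exposure. Cells are an MV4-11 line made resistant to SYK inhibition, seeded at 500 per well onto compound-containing plates.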

Test [3] can be described thus: Quantitative highthroughput screen to assess conditional lethalithy of P12 Ichikawa cells grown in Human Plasma-Like Medium with dialyzed fetal bovine serum (HPLM+ds) (AID 1963879). Further: nearly all actives have a fitted effect of over 35% in size. Further: potency means the concentration at half of the fitted maximal effect. Conditions: ATP luminescence, 48 h; Potency: viability; series mostly up to 45.8 µM. A digest of the protocol:
(§1)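 Each medium arm—HPLM with 10% dialyzed FBS, or RPMI1640 with 5 mM glucose and 10% untreated or dialyzed FBS—was screened against an 11-point, 3-fold compound titration for 48 h at 37 °C, with CellTiter-Glo luminescence as endpoint.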

A short description of test [4]: Quantitative highthroughput screen to assess conditional lethalithy of P12 Ichikawa cells grown in RPMI1640 with dialyzed fetal bovine serum (RPMI+ds) (AID 1963880). Further: nearly all actives have a fitted effect of over 35% in size. Further: potency means the concentration at half of the fitted maximal effect.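 On Viability: 100% = DMSO wells and 0% = empty wells on each plate.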 Conditions: ATP luminescence, 48 h; Potency: P12-Ichikawa viability; series mostly up to 45.8 µM. An outline of the steps: as §1
A short description of test [5]: Cellular viability qHTS for adrenocortical cancer (ACC) cell line SW-13 (AID 1963989). Further: nearly all actives have a fitted effect of over 65% in size. Further: potency means the concentration at half of the fitted maximal effect.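 On activity (max response): cells grown in serum-free medium with ITS supplement; on the % scale 0 is the no-effect control and ±100 the full control effect.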 Conditions: SW-13 ACC cells viability, CellTiter-Glo, 48 h; activity (max response): active compounds read low. An outline of the steps: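 Luminescent ATP read-out (CellTiter-Glo, 20 min at room temperature) measured metabolically competent SW-13 cells after 48 h compound treatment. Final concentrations spanned up to 46 uM; bortezomib served as positive control.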
(In general: In qHTS, concentration-response curves come from the screen itself.)

A short description of test [6]: Quantitative highthroughput screen to assess conditional lethalithy of NOMO1 cells grown in Human Plasma-Like Medium with dialyzed fetal bovine serum (HPLM+ds) (AID 1963878). Further: nearly all actives have a fitted effect of over 35% in size. Further: potency means the concentration at half of the fitted maximal effect.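 On Viability: 100% = DMSO wells and 0% = empty wells on each plate.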 The following applies: NOMO1 AML cells in HPLM+ds, CellTiter-Glo viability, 48 h; series mostly up to 45.8 µM. A digest of the protocol: as §1
The nature of test [7]: Quantitative highthroughput screen to assess conditional lethalithy of SEM cells grown in RPMI1640 with unreated serum (RPMI+s) (AID 1963883). The following applies: SEM B-ALL cells, CellTiter-Glo viability, 48 h; series mostly up to 45.8 µM. An outline of the steps: as §1
A general note: ATP-based viability assays read luminescence as a measure of living cells.

Test [8] is described as follows: Quantitative highthroughput screen to assess conditional lethalithy of SEM cells grown in Human Plasma-Like Medium with dialyzed fetal bovine serum (HPLM+ds) (AID 1963882). Further: nearly all actives have a fitted effect of over 35% in size. Further: potency means the concentration at half of the fitted maximal effect. The following applies: SEM B-ALL cells in HPLM+ds, CellTiter-Glo viability, 48 h; series mostly up to 45.8 µM. An outline of the steps:
as §1

Test [9] in a line: Quantitative highthroughput screen to assess conditional lethalithy of SEM cells grown in RPMI1640 with dialyzed fetal bovine serum (RPMI+ds) (AID 1963884). Further: nearly all actives have a fitted effect of over 35% in size. Further: potency means the concentration at half of the fitted maximal effect.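 On Viability: 100% = DMSO control wells and 0% = empty wells without cells.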 Conditions: SEM B-ALL cells, RPMI+dialyzed FBS, CellTiter-Glo viability, 48 h; series mostly up to 45.8 µM. An outline of the steps:
as §1

Test [10] is described as follows: Cellular viability qHTS for adrenocortical cancer (ACC) cell line NCI-H295R (AID 1963990). Further: nearly all actives have a fitted effect of over 60% in size. Further: potency means the concentration at half of the fitted maximal effect. The following applies: CellTiter-Glo ATP luminescence, 48 h; series mostly up to 46.1 µM. An outline of the steps: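 IC50 and maximal efficacy derive from four-parameter logistic modelling of titration curves, with reads scaled between DMSO-only wells (0%) and doxorubicin hydrochloride (100% inhibition). Compounds spanned up to 46 uM over 48 h.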

A short description of test [11]: Quantitative highthroughput screen to assess conditional lethalithy of NOMO1 cells grown in RPMI1640 with dialyzed fetal bovine serum (RPMI+ds) (AID 1963877). Further: nearly all actives have a fitted effect of over 30% in size. Further: potency means the concentration at half of the fitted maximal effect.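 On Viability: 100% = DMSO control wells and 0% = empty wells.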 The following applies: NOMO1 in RPMI+dialyzed FBS viability, ATP luminescence, 48 h; series mostly up to 45.8 µM. An outline of the steps: as §1
Test [12] can be described thus: Quantitative highthroughput screen to assess conditional lethalithy of NOMO1 cells grown in RPMI1640 with untreated serum (RPMI+s) (AID 1963876). Conditions: NOMO1 AML cells in RPMI+serum, CellTiter-Glo viability, 48 h; series mostly up to 45.8 µM. An outline of the steps:
as §1

Test [13] in a line: Quantitative highthroughput screen to assess conditional lethalithy of P12 Ichikawa cells grown in RPMI1640 with untreated serum (RPMI+s) (AID 1963881). Further: nearly all actives have a fitted effect of over 35% in size. Further: potency means the concentration at half of the fitted maximal effect.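 On Viability: 100% = DMSO wells and 0% = empty wells without cells.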 Conditions: ATP luminescence, 48 h; Potency: viability; series mostly up to 45.8 µM. An outline of the steps: as §1

Molecules are shown by their SMILES. “And” between values parts separate entries of the source, which are not always exact repeats. Equal values may be shown once. Records with an inconclusive call do not appear. Unmarked numbers belong to inactive results. The source made the active and inactive calls. The call rests on the fitted dose curve; in most records, active means well fitted curve in the direction sought with a large enough effect; inconclusive means small, poorly fitted or top-dose-only effect, or another doubt; inactive means no such curve, though single readings can be large; an effect the other way counts as inactive or inconclusive.

Turning to `CN1CCN(c2ccc([N+](=O)[O-])c3no[n+]([O-])c23)CC1`, the Potency in test [1] and in [2] was 8.33 µM (active) throughout. In addition, the Potency entry in [3] and in test [4] was “inactive” each time. Besides, in test [5], the activity (max response) was 1.98%.

Consider `O=C(O)c1nn(Cc2ccc(Cl)cc2Cl)c2ccccc12`, for which the Potency entry in test [1], in test [2], in test [6], in [3], in test [4] and in test [7] was “inactive” in each case. Besides, in test [5], the activity (max response) was 8.06% and -12.7%.

In the case of `CC1(C)C(=O)N(c2ccc(C#N)c(C(F)(F)F)c2)C(=S)N1Cc1ccc(-c2cn[nH]n2)cc1`, the Potency in test [1] was 16.6 µM (active); in test [2], 14.8 µM (active); in test [5] it was 25.1 µM (active).

Consider `C[C@@H]1C[C@@H]([C@H](O)CC2CC(=O)NC(=O)C2)C(=O)[C@@H](C)C1`, for which the Potency in test [1] was 376 nM (active) and 417 nM (active); in test [2] it was 841 nM (active) and 590 nM (active); in test [6] it was 1.18 µM (active); in test [8], 0.418 µM (active); in test [9], 0.59 µM (active); in [5] it was 1.84 µM (active) and 1.78 µM (active). Besides, the Potency in [10] was 920 nM (active) and 1 µM (active).

For the molecule `N=c1c2c(-c3ccccc3)c(-c3ccccc3)n(Cc3ccccc3)c2ncn1C1CCC(O)CC1` (stereo unspecified), the Potency in test [1] is 0.525 µM (active); in test [2], 0.372 µM (active); in [6] it was 16.6 µM (active); in test [4], 16.6 µM (active); in [5], 17.8 µM (active); in test [10], 8.91 µM (active).

As for `COC[C@H]1OC(=O)c2coc3c2[C@@]1(C)C1=C(C3=O)[C@@H]2CC[C@H](O)[C@@]2(C)C[C@H]1OC(C)=O`, the Potency in test [1] and in test [2] was 1.66 µM (active) throughout. Moreover, in test [5], the activity (max response) is -16.1%.

As for `CCNC(=O)C[C@@H]1N=C(c2ccc(Cl)cc2)c2cc(OC)ccc2-n2c(C)nnc21`, the Potency is 411 nM (active) and 417 nM (active) in test [1]; 461 nM (active) and 417 nM (active) in test [2]; 9.35 µM (active) in test [11]; 5.9 µM (active) in [6]; 0.935 µM (active) in test [8]; 1.05 µM (active) in test [9]. Moreover, in [5], the activity (max response) was -15.2%. Also, in test [10], the Potency entry is “inactive”.

`CNC(=O)N1N=C(c2ccc(N)cc2)c2cc3c(cc2CC1C)OCO3` (stereo unspecified): the Potency is 1.84 µM (active) in test [1], 2.31 µM (active) in [2], 10.5 µM (active) in test [8] and 5.9 µM (active) in test [9].

`CCOc1ccccc1-n1c(C(C)N2CCN(C(=O)COc3ccc(Cl)cc3)CC2)nc2ccccc2c1=O` (stereo unspecified): the Potency in test [1] was 920 nM (active) and 742 nM (active); in test [2] it was 1.46 µM (active) and 1.32 µM (active); in [4], 1.05 µM (active); in [8] it was 1.05 µM (active); in test [10] it was 0.891 µM (active).

`O=c1[nH]c2ccccc2n1C1CCN(Cc2ccc(-c3[nH]c4cc5ncnc5cc4nc3-c3ccccc3)cc2)CC1`: the Potency in [1] is 14.8 µM (active); in test [2], 1.84 µM (active); in test [10] it was 22.4 µM (active). Also, the Potency result in [6], in [3] and in [8] was “inactive” each time.

As to `CC(C)(C)c1cc(C=C(C#N)C#N)cc(Br)c1O`, the Potency in test [1] and in [2] was 16.6 µM (active) each time. In addition, the Potency result in test [6], in test [7], in test [9] and in [10] was “inactive” in each case. For the same molecule, the activity (max response) in [5] is 9.19%.

Take `COc1ccc(C(=O)c2c(C)n(CCN3CCOCC3)c3cc(I)ccc23)cc1`: the Potency in [1] is 13.2 µM (active); in test [2], 10.5 µM (active); in test [12] it was 0.935 µM (active); in test [3] it was 4.18 µM (active); in [8], 20.9 µM (active); in test [5], 31.6 µM (active). Further, the Potency in [10] is 20 µM (active).

On to `CCN1CCN(C(=O)Cc2ccc(Nc3ncc(F)c(Nc4ccc(C(=O)Nc5ccccc5Cl)cc4)n3)cc2)CC1`, for which the values for the Potency in [1], in [2] and in test [9] were 0.468 µM (active), 0.525 µM (active) and 4.69 µM (active), respectively.

As to `O=C(N[C@@H](COc1ccc2[nH]c(=O)[nH]c2c1)c1ccccc1)c1cccn(Cc2ccc(F)c(F)c2)c1=O`, the Potency in [1] is 11.6 µM (active); in [2], 11.6 µM (active); in test [3], 5.26 µM (active).

With `Cc1[nH]nc2ccc(-c3cncc(OC[C@@H](N)Cc4c[nH]c5ccccc45)c3)cc12`, the Potency in test [1] is 0.0468 µM (active); in [2] it was 65.1 nM (active) and 105 nM (active); in test [6] it was 0.526 µM (active); in [4], 1.05 µM (active); in test [13], 1.48 µM (active); in test [9], 0.418 µM (active). Further, the figures for the Potency in [5] and in test [10] were 0.708 µM (active) and 2.24 µM (active), respectively.

For the molecule `O=S(=O)(F)Cc1ccccc1`, the Potency result in test [1], in test [2], in test [3], in [4], in test [8] and in test [10] was “inactive” in each case. For the same molecule, in test [5], the activity (max response) was 2.11%.

Consider `C[C@]12CC[C@@H]3c4ccc(OC(=O)N(CCCl)CCCl)cc4CC[C@H]3[C@@H]1CC[C@@H]2OP(=O)(O)O`, for which the Potency entry in test [1], in test [2], in test [13] and in test [10] was “inactive” in each case. In test [5], the activity (max response) is -13.4%.

Turning to `CCN1CCCC1CNC(=O)C(O)(c1ccccc1)c1ccccc1` (stereo unspecified), the Potency entry in test [1] and in test [2] was “inactive” in each case. Moreover, the activity (max response) in test [5] was -3.88%.

For the molecule `CC(C)C[C@H](CN)CC(=O)O`, the Potency result in [1], in test [2], in test [11], in test [6], in test [4] and in test [10] was “inactive” throughout. Also, in [5], the activity (max response) was 8.17%.

Take `CC[C@@H](C(N)=O)N1CCCC1=O`: the Potency result in test [1], in [2], in [11], in test [6], in [4] and in test [10] was “inactive” throughout.

As for `Cc1ncc(OC[C@@]2(c3cccc(F)c3)C[C@H]2C(=O)Nc2ccc(F)cn2)c(C)n1`, the Potency result in [1], in test [2], in [11], in test [6], in [4] and in test [9] was “inactive” throughout. The Potency entry in test [10] was “inactive”. Moreover, the activity (max response) in test [5] is 7.8%.

On to `CC(C)=C[C@@H]1[C@@H](C(=O)OCc2coc(Cc3ccccc3)c2)C1(C)C`, for which the Potency entry in test [1] and in [2] was “inactive” in each case. In test [5], the activity (max response) was -18.7%.
